# From PubChem
# HP1b binding inh: HP1-beta chromodomain-methylated histone interaction inhibition; AlphaScreen HP1-beta / biotin-H3K9me3 peptide binding; Potency, µM (titrated, usually from 114 µM), for the others: at the highest dose activity change, negative = inhibition, actives largely listed as inhibitors; 390,000 tested, 0.56% active; P83916; AID 540317; note: potency is the fitted concentration of half-maximal effect; nearly all actives have a fitted effect of over 70% in size
#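 Compound inhibition of the preformed complex between 50 nM HP1-beta and 50 nM biotinylated H3K9me3 peptide was read by AlphaScreen. Buffer was PBS pH 7.4 with 0.01% Tween-20. Incubations ran 30 min at room temperature, with 10 ug/mL donor/acceptor beads.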
# PI5P4Ka inh: PI5P4K alpha (human) kinase inhibition. P48426. PI5P4Kalpha enzyme, ADP-Glo luminescence, 60 min; stronger effect = lower value. max response, %. 330,000 tested, 1.2% active. AID 652105; active = max response of -50% or lower; inconclusive = between -30% and -50%; inactive = -30% or higher; note: value at the top dose of about 77 µM; % is set by controls: 0 for no effect and ±100 for the full control effect
#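 Reactions run in 0.038 M HEPES pH 7.4, 0.28 mM EGTA, 0.1% CHAPS and 5% DMSO, with PI5P4Kalpha, substrate, compound and 5 microM ATP final, one hour at room temperature. Readout is ADP-Glo luminescence.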
# BAZ2B block: inhibitors of human BAZ2B bromodomain. AID 504333. Q9UIF8. AlphaScreen BAZ2B-H3K14Ac peptide displacement. Potency, µM (top dose mostly 114 µM), for inactives: top-dose activity change, negative = inhibition, hits mostly inhibitors. 360,000 tested, 4.4% active; note: potency is the fitted concentration of half-maximal effect; % is set by controls: 0 for no effect and ±100 for the full control effect; nearly all actives have a fitted effect of over 60% in size
#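 In this displacement format the biotinylated H3(5-23) peptide acetylated at Lys14 serves as ligand at 50 nM, with BAZ2B at 50 nM in PBS pH 7.4 containing 0.01% Tween-20. Donor and acceptor beads are 10 ug/mL final.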
# JMJD2A Tudor: inhibitors of human JMJD2A Tudor domain. O75164. AlphaScreen JMJD2A-Tudor / H3K4me3 peptide binding. Potency, µM (doses to about 114 µM), for the others: at the top dose activity change, negative = inhibition, most hits filed as inhibitors. 390,000 tested, 4.4% active. AID 504339; note: potency is the fitted concentration of half-maximal effect; % is set by controls: 0 for no effect and ±100 for the full control effect; nearly all actives have a fitted effect of over 50% in size
# Target sequence (O75164 whole entry, looked up, the tested form may be a part): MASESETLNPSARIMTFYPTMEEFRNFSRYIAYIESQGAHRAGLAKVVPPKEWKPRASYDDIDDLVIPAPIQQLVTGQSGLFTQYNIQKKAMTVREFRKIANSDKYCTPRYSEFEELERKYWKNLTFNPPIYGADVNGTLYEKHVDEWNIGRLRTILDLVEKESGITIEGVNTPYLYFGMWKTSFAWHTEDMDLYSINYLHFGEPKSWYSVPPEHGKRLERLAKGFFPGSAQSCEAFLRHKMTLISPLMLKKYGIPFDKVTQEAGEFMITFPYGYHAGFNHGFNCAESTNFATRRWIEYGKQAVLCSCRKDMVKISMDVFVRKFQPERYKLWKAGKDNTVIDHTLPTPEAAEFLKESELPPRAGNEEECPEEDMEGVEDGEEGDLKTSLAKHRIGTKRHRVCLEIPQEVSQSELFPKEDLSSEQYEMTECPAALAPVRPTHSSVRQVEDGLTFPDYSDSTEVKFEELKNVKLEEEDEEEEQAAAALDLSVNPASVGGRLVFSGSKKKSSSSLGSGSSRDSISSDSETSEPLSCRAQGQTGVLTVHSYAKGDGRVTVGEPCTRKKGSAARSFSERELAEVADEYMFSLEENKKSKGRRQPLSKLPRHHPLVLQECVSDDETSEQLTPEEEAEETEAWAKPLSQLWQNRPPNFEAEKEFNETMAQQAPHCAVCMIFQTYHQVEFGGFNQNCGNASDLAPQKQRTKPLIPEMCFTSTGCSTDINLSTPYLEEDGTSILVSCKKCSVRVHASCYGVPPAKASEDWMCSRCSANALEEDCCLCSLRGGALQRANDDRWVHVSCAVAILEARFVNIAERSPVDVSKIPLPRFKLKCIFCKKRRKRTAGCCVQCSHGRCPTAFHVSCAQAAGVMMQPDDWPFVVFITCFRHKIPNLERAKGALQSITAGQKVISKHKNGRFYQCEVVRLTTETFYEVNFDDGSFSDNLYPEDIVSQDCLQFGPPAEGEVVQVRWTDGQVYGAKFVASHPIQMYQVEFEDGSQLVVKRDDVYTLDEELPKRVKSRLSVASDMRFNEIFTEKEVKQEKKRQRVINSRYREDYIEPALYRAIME
# L3MBTL1 block: blocks human L3MBTL1; Q9Y468; AlphaScreen L3MBTL1–H3K9me1 peptide binding; Potency, µM (highest dose often 57.1 µM), without a hit: at the highest dose activity, negative = inhibition, most hits filed as inhibitors; 230,000 tested, 0.66% active; note: potency is the fitted concentration of half-maximal effect; % is set by controls: 0 for no effect and ±100 for the full control effect; nearly all actives have a fitted effect of over 60% in size
#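 L3MBTL1 (50 nM) pre-complexed 30 min with biotinylated H3(1-15)K9me1 peptide (75 nM), then compounds added for 30 min at room temperature; AlphaScreen streptavidin donor/nickel chelate acceptor beads (10 ug/mL final) read after 30 min dark incubation.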
# JMJD2E inh: JMJD2E (human) inhibition. JMJD2E catalytic domain, FDH-coupled NADH fluorescence (FDH is formaldehyde dehydrogenase). AID 2147. Potency, µM (titrated, usually from 57.1 µM), inactives show top-dose activity change, negative = inhibition, hits mostly inhibitors. 230,000 tested, 1.6% active; active = well fitted inhibition curve with a large enough effect, not every such curve was filed as active; inconclusive = small, poorly fitted or top-dose-only effect, or another doubt; inactive = no such curve, though single readings can be large or run the other way;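 note: potency is the fitted concentration of half-maximal effect; 0% = wells with enzyme and -100% = buffer wells without enzyme; nearly all actives have a fitted effect of over 50% in size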
# Active calls of the source: *; ? = inconclusive; · = no result shown; ! = repeats disagree; [ ] = dose if it differs, or a comment. This is a sample that favours compounds with a hit; in the whole collection about 5.7% have one here. Unless noted, calls come from the whole dose curve; as a rule, active = well fitted inhibition curve with a large enough effect; inconclusive = small, poorly fitted or top-dose-only effect; inactive = no such curve, though single readings can be large or run the other way.
SMILES,HP1b binding inh,PI5P4Ka inh,BAZ2B block,JMJD2A Tudor,L3MBTL1 block,JMJD2E inh
CCCCOc1ccccc1C(=O)N(Cc1cccc(F)c1)C1CCS(=O)(=O)C1 (centres undefined),28.7%,·,-8.9%,-8.3%,·,·
Nc1cc(N)cc(C(=O)OCC(=O)Nc2cc(S(=O)(=O)N3CCCCC3)ccc2Cl)c1,50.1µM*,-17.0,25.1µM*,35.5µM*,-12.8%,-1.0%
COc1ccccc1NS(=O)(=O)c1ccc(NN=C2CCCC2)c([N+](=O)[O-])c1,?,0.2,?,20µM*,-21.1%,-6.8%
Cn1c(-c2cc3c(C(F)(F)F)nn(C)c3s2)n[nH]c1=S,-10.8%,-29.9,-35.0%,11.2µM*,-6.5%,?
O=C(CN1CCN(Cc2ccc(Cl)cc2)CC1)N1CCc2ccccc21,13.4%,6.0,-22.5%,-13.0%,·,·
CCN(CC)c1ccc(/C=N/NC(=O)OC)c(O)c1,8.6%,13.1,-38.9%,-28.0%,·,12.6µM*
CCc1noc(-c2ccc(NCc3ccccc3)c([N+](=O)[O-])c2)n1,23.1%,·,-6.5%,-11.6%,·,·
O=C(O)c1ccccc1C=NNc1ccccn1,10.4%,-1.1,·,28.2µM*,·,·
Cn1c(=O)n(C)c2cc([N+](=O)[O-])c(N3CCN(C(=O)c4cccc(F)c4)CC3)cc21,-0.9%,-0.2,50.1µM*,-13.4%,-2.7%,-9.1%
CCOc1ccccc1NC(=O)CSc1nc2c(c(=O)[nH]1)CCC2,22.4%,·,-18.7%,-13.9%,·,·
COc1cc(N=Nc2ccc3ccccc3c2)ccc1O,?,43.8,25.1µM*,39.8µM*,?,·
CCCS(=O)(=O)N1CCN(c2cc3c(cc2[N+](=O)[O-])n(C)c(=O)n3C)CC1,40.1%,-1.7,56.2µM*,0.0%[57.1 µM],·,6.0%
COc1ccccc1OCC(=O)NCCS(=O)(=O)N1CCN(c2ccccc2OC)CC1,23.2%[57 µM],·,-0.3%,-1.6%,·,·
COc1ccc(C(c2nnnn2Cc2cccs2)N2CCN(c3ccc(F)cc3)CC2)cc1OC (centres undefined),?,-12.8,?,44.7µM*,-11.7%,-11.7%
O=[N+]([O-])c1cccnc1SCc1c(F)cccc1Cl,6.7%,3.7,?,-26.2%,-19.1%,0.6%
Cc1ccc(C(=O)Nc2nnc(CC(=O)N/N=C/c3ccncc3)s2)cc1,22.6%,?,?,?,?,-29.1%
COc1cc(OC)c2cc(C(=O)N/N=C/c3cccc(OC)c3O)[nH]c2c1,35.8%,3.2,-7.7%,-19.0%,-2.0%,10µM*
CCCCCCOc1ccc(C(=O)NCCCn2ccnc2)cc1,1.1%,-0.7,-38.7%,-34.1%,·,4.3%
CCOC(=O)c1[nH]cnc1C(=O)N[C@@H](C)c1ccccc1,32.7%,2.9,56.2µM*,-20.0%,-9.6%,·
Cc1cc(C)nc(N/N=C/c2ccccc2OCC(=O)O)n1,0.3%,6.9,1.6%,2.51µM*,·,·
CCC(=O)Nc1ccc(Nc2ccccc2)cc1,14.5%,-0.7,-33.6%,-24.5%,-1.5%,4.2%
O=C(O)C1CSC(c2ccco2)N1 (centres undefined),39.8µM*,-80.4*,50.1µM*,-21.8%[11.4 µM],43.9%,?
O=C(NCCN1CCN(c2cccc(Cl)c2)CC1)c1ccc(CSc2nc3ccncc3[nH]2)cc1,-17.0%,7.5,?,44.7µM*,·,9.1%
COc1ccccc1C1C2=C(N=c3s/c(=C/c4cccc(OCC(=O)O)c4)c(=O)n31)c1ccccc1CC2 (centres undefined),?,?,50.1µM*,35.5µM*,-27.5%,-4.6%
CC(C)=CCC/C(C)=C/CC/C(C)=C/CC/C(C)=C/CC1=C(C)C(=O)c2ccccc2C1=O,6.6%,-27.6,?,-33.1%,·,-6.8%
SMILES,HP1b binding inh,PI5P4Ka inh,BAZ2B block,JMJD2A Tudor,L3MBTL1 block,JMJD2E inh
COc1ccc(N2CCN(C(=O)c3ccc(Cl)c(S(=O)(=O)N4CCCC4)c3)CC2)cc1,-1.1%,0.1,70.8µM*,?,?,3.2%
CCCn1c(CCc2ccccc2)n[nH]c1=S,16.3%,0.9,8.5%,4.47µM*,-2.0%,-2.5%
N#Cc1sc2nc(-c3ccccc3)cc(-c3ccco3)c2c1N,-19.0%,-99.9*,?,56.2µM*,?,?
Cc1cc(C)nc(SC(C(=O)O)c2ccccc2)n1 (centres undefined),47.6%,1.2,-1.5%,-10.8%,11.3%,-0.4%
O=C(Nc1ccc(Cl)c(C(F)(F)F)c1)c1cc2nc(-c3ccc4c(c3)OCO4)cc(C(F)(F)F)n2n1,38.7%,·,-4.5%,-1.5%,·,·
O=C(O)C(Cc1ccccc1)N1C(=O)/C(=C/c2ccccc2)SC1=S (centres undefined),-17.7%,-0.5,?,?,-28.3%,-2.5%
Cc1cccc2sc(NNC(=O)c3ccc(S(=O)(=O)N4CCc5ccccc5C4)cc3)nc12,-14.8%,-9.0,3.98µM*,8.91µM*,?,10.4%
COC(=O)CSc1nc(C)c(C)c(C)c1C(N)=O,31.8%,-3.8,-2.0%,11.3%,-1.5%,-1.0%
O=C(O)/C=C\c1ccc(O)c(O)c1,·,·,·,·,·,11.2µM*
CC1CCN(S(=O)(=O)c2ccc3c(c2)c(=O)c(C(=O)NCCc2ccccc2)cn3C)CC1,22.2%,·,·,-7.3%,·,·
CCN(CC)S(=O)(=O)c1ccc(C(=O)NCCSc2c(-c3ccc(OC)cc3)[nH]c3ccccc23)cc1,13.0%,·,-9.2%,-24.9%,·,·
COc1ccc(N2CCN(CC(O)COc3ccc(C)cc3C)CC2)cc1 (centres undefined),?,3.2,39.8µM*,44.7µM*,·,·
Cc1ncc(S(=O)(=O)c2ccccc2)c(-c2ccc(Cl)cc2Cl)n1,27.7%,-3.8,-7.4%,-14.5%,5.7%,-6.4%
CCn1c(=O)c2c3c(sc2n(C)c1=O)CCC3,26.4%,·,-1.7%,-6.4%,0.6%,0.2%
O=C(CCNC(=O)C1CCN(S(=O)(=O)c2ccc(F)cc2)CC1)NCc1ccccn1,·,1.3,·,·,·,·
C[C@@H]1CN([C@H](C)CO)C(=O)c2cc(Br)cnc2O[C@H]1CN(C)C(=O)CC1CC1,·,3.1,·,·,·,·
COc1ccc(OC)c(CNC(=O)c2c(C)oc3ncn(CC(C)C)c(=O)c23)c1,3.1%,·,-2.8%[57.1 µM],-21.7%,·,·
COc1ccc(CCNc2nc(SCc3ccccc3F)nc3ccccc23)cc1OC,46.9%,·,5.3%,-6.0%,·,·
O=C(O)CCN1C(=O)/C(=C\c2ccc(-c3nc4ccccc4s3)o2)SC1=S,17.8µM*,-27.5,?,3.98µM*,·,-1.5%
O=C(Cn1cc(S(=O)(=O)c2ccccc2)c(=O)c2cc3c(cc21)OCO3)Nc1ccc(Cl)cc1,18.2%,·,-20.5%,-18.2%,·,·
O=C(O)/C(=C\c1ccc(Cl)c([N+](=O)[O-])c1)c1ccc(S(=O)(=O)N2CCCC2)s1,-1.8%,-24.8,56.2µM*,?,-24.1%,·
CCOc1ccc(CC(=O)C2C(=O)CC(C)(C)CC2=O)cc1OCC,54.9%,0.0,?,17.8µM*,5.3%,?
CCn1c(CC(=O)Nc2ccc(C)cc2)n[nH]c1=S,8.4%,0.2,?,3.55µM*,-3.4%,1.5%
Nc1c(Cl)ncnc1N/N=C/c1ccc2ccccc2n1,-36.3%,-10.1,12.6µM*,89.1µM*,?,?
COc1ccc(NC(=O)c2c(NC(=O)c3ccncc3)sc3c2CCC(C(C)(C)C)C3)cc1 (centres undefined),16.2%,·,-13.8%,-34.9%,·,·
CC1=CN2C(=N)/C(=C/c3ccco3)C(=O)N=C2S1,6.7%,?,-37.3%,-11.5%,-8.0%,-5.4%
